Test results from PubChem BioAssay AID488835 (Broad Institute, 2010).
In all, about 1,400 compounds went through this assay and about 140 (10%) were called active.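 The calls were made as follows: active = Half-maximal inhibitory dose from the fit at or below ten times the top valid tested dose; inconclusive = Invalid fit, or flat curve showing 30 to 70% inhibition; inactive = the rest.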 Only a sample is shown. Entries with a potency or affinity are not part of this list.

molecular target: Lysine-specific demethylase 4C (Homo sapiens) (UniProt Q9H3R0); experiment: GASC-1 (JMJD2C) histone demethylase inhibitors, dose response, biochemical, DELFIA europium, cherry-picked samples (AID 488835); details: GST-JMJD2C(1-420), H3K9me3 demethylation; series mostly up to 6 µM;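 also: signal is the H3K9me2 demethylation product detected by a dimethyl-specific antibody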
Sequence (Q9H3R0 1-420 limits assumed): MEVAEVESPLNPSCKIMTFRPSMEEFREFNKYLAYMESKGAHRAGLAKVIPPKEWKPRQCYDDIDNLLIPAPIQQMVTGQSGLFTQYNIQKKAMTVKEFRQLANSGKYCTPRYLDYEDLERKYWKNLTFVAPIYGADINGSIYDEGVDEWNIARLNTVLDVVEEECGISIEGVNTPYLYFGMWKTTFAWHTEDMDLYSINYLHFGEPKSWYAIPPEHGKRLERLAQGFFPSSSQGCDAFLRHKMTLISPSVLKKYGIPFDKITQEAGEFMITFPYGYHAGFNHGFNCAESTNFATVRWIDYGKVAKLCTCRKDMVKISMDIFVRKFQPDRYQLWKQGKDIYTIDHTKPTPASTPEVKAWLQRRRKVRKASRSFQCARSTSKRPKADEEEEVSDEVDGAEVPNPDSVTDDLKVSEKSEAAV

outcome, inactive:
O=C(CNC(=O)c1ccc(S(=O)(=O)N2CCCC2)cc1)N/N=C/c1ccccc1
C[C@H](CO)N1C[C@H](C)[C@@H](CN(C)C(=O)Nc2ccc3c(c2)OCO3)Oc2c(NS(=O)(=O)c3ccc(F)cc3)cccc2C1=O
Cc1cc(C(=O)Nc2sc3c(c2C#N)CCC(C)C3)no1 (stereo not given)
COc1ccc(/C(C)=N/Nc2nccnc2Cl)cc1
CNC[C@@H]1Oc2ccc(NC(=O)Nc3cccc4ccccc34)cc2C(=O)N([C@@H](C)CO)C[C@@H]1C
COc1ccc(NC(=O)N(C)C[C@H]2Oc3c(NC(=O)C4CCCCC4)cccc3C(=O)N([C@H](C)CO)C[C@@H]2C)cc1
CC(=O)N/C(=C\c1ccccc1)C(=O)OCC(=O)NC1CCCC1
Cc1ccc(S(=O)(=O)N2[C@@H](c3ccc(Cl)c(Cl)c3)C(C(=O)O)=C[C@H]2C(C)(C)C)cc1
NC(=O)C1CCN(c2nc(-c3ccccc3Br)cs2)CC1
CC(NC(=O)CCC(=O)c1ccc(F)cc1)C1CC2CCC1C2 (stereo not given)
Cc1ccc(S(=O)(=O)N2CCOC2CNC(=O)C(=O)NCCc2ccc(S(N)(=O)=O)cc2)cc1 (stereo not given)
Cn1c(=O)[nH]c(=O)c2c1nc(N1CCc3ccccc3C1)n2CCSc1nc2ccccc2s1
CC[C@H]1CCCCc2ccccc2[C@@H](C(=O)C[C@@H](O)CC(C)=O)OC1=O
Cn1c(=O)c2c(nc(NC3CCCCC3)n2Cc2ccccc2)n(C)c1=O
CCOc1ccc2nc(NC(=O)CS(=O)(=O)c3ccc(C)cc3)sc2c1
CC[C@@H]1C=C(C(=O)O)[C@H](c2ccc(C)cc2)N1S(=O)(=O)c1ccc(C)cc1
CCc1ccc([C@@H]2CC=C(C(=O)O)[C@H](c3ccc(Br)cc3)N2S(=O)(=O)c2ccc(C)cc2)cc1
O=C(CSc1ncccn1)NCc1ccc(F)cc1
C[C@H](CO)N1C[C@H](C)[C@H](CN(C)Cc2ccc(Oc3ccccc3)cc2)Oc2ccc(NC(=O)Nc3cccc4ccccc34)cc2CC1=O
COc1ccc(N2CCN(C(=O)Cn3nnc(-c4ccc(N(C)C)cc4)n3)CC2)cc1
Cc1nn(Cc2ccc([N+](=O)[O-])cc2)c(=O)n1-c1cccc(Cl)c1
O=C(c1oc(=O)c2ccccc2c1-c1ccccc1)N1CCOCC1
O=C(CSc1ncccn1)Nc1ccc(S(=O)(=O)N2CCCCC2)cc1
O=C(Nc1ccccc1)Nc1ccc(S(=O)(=O)N2CCCCC2)cc1
Cc1noc(C)c1NC(=O)Nc1cccc2c1O[C@H](CN(C)S(=O)(=O)c1cccs1)[C@@H](C)CN([C@H](C)CO)C2=O
